We go through 40 compounds from ChEMBL document CHEMBL3433997, “St. Jude Leishmania screening dataset” (2016).

The inhibition is the relative decrease from the control value, in per cent.

In the first assay the target is Hexose transporter 1 (Plasmodium falciparum) (UniProt O97467). Put plainly: ST_JUDE_LEISH: Cytotoxicity at 2uM final concentration against transgenic Leishmania Mexicana promastigotes LmPfHT that are glucose transport deficient and complemented with the Plasmodium falciparum hexose transporter. Activity is measured by DNA content using SYBR green in vitro. The assay is classed as functional.
Take `CC1CCc2sc(-c3nnc(SC(C)C(=O)N4CCCC4)o3)cc2C1` (stereo not given): the inhibition came out at 1.29%.
As to `CCOC(=O)c1ccc(NC(=O)Nc2cccc(-c3ccc(-c4nc5cc(F)ccc5[nH]4)cc3)c2)cc1`, the inhibition turned out to be 2.88%.
On to `O=C(n1c(-c2cc3ccccc3n2C(=O)C(F)(F)F)cc2ccccc21)C(F)(F)F`, for which the inhibition was 1.94%.
Same read-out and setting: next, `COc1ccc(-c2cnc3ccc(NCc4ccc(S(N)(=O)=O)cc4)nn23)cn1`: 4.83%; `CCS(=O)(=O)Nc1ccc2c(c1)/C(=C(/Nc1ccc(CN3CCCCC3)cc1)c1ccccc1)C(=O)N2`: 89.4%.
For `CS(=O)(=O)c1ccc(CCNCc2ccc(-c3ccc(CN(C(=O)c4ccc(Cl)nc4)C4CCN(Cc5ccccc5)CC4)cc3)nc2)cc1`, the inhibition is 3.39%.
Consider `CC1CCCCC1N(C)C1CCN(CCCNC(=O)C=Cc2ccccc2Cl)CC1` (stereo not given), for which the inhibition is -0.24%.
Still for that read-out and setting: next, `NC(=O)c1c(Cl)nc2ccccc2c1Cl`: 4.69%.
As to `Cc1cccc(Cn2ccc3c(N)nc(N)nc32)c1`, the inhibition worked out at 3.14%.
The same measure, in the same setting: next, `CN1CCCN(Cc2ccc(-c3cccc(NC(=O)c4ccc(Cl)cc4)c3)cc2)CC1`: 0.88%.
Same read-out and setting: next, `O=C(O[C@H]1CN[C@H](C#Cc2cc3ncnc(Nc4ccc5c(ccn5S(=O)(=O)c5cccs5)c4)c3s2)C1)N1CCOCC1`: 13.6%; `COc1ccc(NS(=O)(=O)c2ccccc2Br)cc1N1CCN(C)CC1`: -0.27%.
On the same count and under the same terms, the figure for `COc1ccc(C2NCCc3c2[nH]c2ccccc32)cc1CN1CCN(c2ccc(F)cc2)CC1` (stereo not given) is 0.27%.
For `COc1cccc(C2CCN(CCN3CCC(CNC(=O)c4ccc(-c5ccc(C(F)(F)F)cc5)cc4)CC3)CC2)c1`, the inhibition is 1.07%.
For the compound `O=C(Nc1ccccc1)N(Cc1cccc(-c2ccc(CNC3CCCC3)cc2)c1)C1CCN(Cc2ccccc2)CC1`, the inhibition was 4.72%.
Consider `Cc1ccc(NC(=O)c2cccc(CN3CCCN(CC4CCCCC4)CC3)c2)cc1F`, for which the inhibition came to 0.26%.
The same measure, in the same setting: next, `N=C(N)NCC=C(c1ccccc1)c1ccccc1`: 5.26%; `COc1ccc(CCn2c(=N)c(C(=O)NCc3cccnc3)cc3c(=O)n4ccccc4nc32)cc1`: 10.9%.
Consider `COc1ccc2ncc(C)c(CCN3CCC(NCc4ccc5c(n4)NC(=O)CS5)CC3)c2c1`, for which the inhibition stood at 6.68%.
Same read-out and setting: next, `Cc1ccc(CNC(=O)[C@H](Cc2ccccc2)Nc2cc(C)nc(NCC3CCCCC3)n2)cc1`: 4.57%; `CCn1c2ccccc2c2cc(C=NN=c3cc(C)[nH]c4ccccc34)ccc21`: 6%; `O=C(CC1CCCC1)N(Cc1ccc(-c2ccc(CNC3Cc4ccccc4C3)cc2)cc1)CC1CCCCN1` (stereo not given): 4.62%.
As for `COc1ccccc1CCCON1C(=N)N=C(N)NC1(C)C`, the inhibition stood at 5.03%.
Regarding `NC1=NC(c2ccccc2)(c2ccccc2)C(=O)N1CCOc1ccccc1`, the inhibition is 0.96%.
For the compound `CC(C)c1sc(-c2ccc(C(C)(C)C)cc2)nc1C(=O)NCCCN1CCCC1=O`, the inhibition stood at 1.22%.
The same measure, in the same setting: next, `COc1ccc(-c2nc3cccnc3n2CC(=O)Nc2c(C)cc(C)cc2C)c(OC)c1`: -1.73%.
As for `CC(=O)Nc1ccc(CN2CCC(NC(=O)c3ccc(-c4cccc(OC(C)C)c4)s3)CC2)cc1`, the inhibition stood at 2.62%.
On the same count and under the same terms, next, `CC(C)CCCC(C)(C)NC[C@@H](O)[C@H](Cc1ccccc1)NC(=O)c1cc(NC(C)C)cc(N2CCCCS2(=O)=O)c1F`: 5.83%; `O=C(Nc1ccc(-c2ccccc2)cc1)Nc1cccc(Cn2nc(Cl)c(N3CCNCC3)cc2=O)c1`: 2.24%; `CC(C)NCC(=O)Nc1cccc(C(=O)Nc2cccc(C(F)(F)F)c2)c1`: 2.76%.
As to `CC(C)(C)c1ccc(CNC(=O)c2cc(CNC3CCC(N)CC3)ccc2O)cc1` (stereo not given), the inhibition was -1.35%.
Turning to `O=C(Nc1cccc(-c2cccc(-c3nc4ccccc4[nH]3)c2)c1)c1csnn1`, the inhibition stood at 5.92%.
The same measure, in the same setting: next, `CCOc1ccc2ccccc2c1CNCCCCCCNCc1c(OCC)ccc2ccccc12`: 6.69%; `O=C(NCCCCCN1CCC(c2c[nH]c3ccccc23)CC1)Nc1cccc(Cl)c1`: 0.53%; `CCCN1CCN(CC(O)CNC(=O)Nc2ccc(Cl)cc2)CC1` (stereo not given): 0.64%.
The same measure, in the same setting: next, `COc1ccc(-c2ccc(NC(=O)c3ccc(Cl)cc3)cc2)cc1CN1CCN(C)CC1`: -2.59%; `CN1CCC(c2ccc(NC(=O)c3ccc(-c4cccc(C(F)(F)F)c4)o3)cc2)CC1`: 1.69%; `COc1ccc2c(NN=Cc3ccncc3)ccnc2c1`: -0.51%.
On the same count and under the same terms, next, `COc1cc(C(=O)NC2CC(C)(C)N(C)C(C)(C)C2)ccc1-c1nc2cc(Cl)c(Cl)cc2[nH]1`: 1.21%.
On to `O=C(NC1CCC(N2CCC(c3ccccc3C(F)(F)F)CC2)CC1)c1cc2ccccc2[nH]1` (stereo not given), for which the inhibition was 5.68%.

The target of the next assay is Glucose transporter (Leishmania mexicana) (UniProt O61059). Put plainly: ST_JUDE_LEISH: Cytotoxicity at 2uM final concentration against transgenic Leishmania Mexicana promastigotes LmGT2 that are glucose transport deficient and complemented with the L. Mexicana glucose transporter 2. Activity is measured by DNA content using SYBR green in vitro. The assay is classed as functional.
With `CC1CCc2sc(-c3nnc(SC(C)C(=O)N4CCCC4)o3)cc2C1` (stereo not given), the inhibition is -4.77%.
Still for that read-out and setting: next, `CCOC(=O)c1ccc(NC(=O)Nc2cccc(-c3ccc(-c4nc5cc(F)ccc5[nH]4)cc3)c2)cc1`: 0.33%.
For the compound `O=C(n1c(-c2cc3ccccc3n2C(=O)C(F)(F)F)cc2ccccc21)C(F)(F)F`, the inhibition is -0.64%.
Still for that read-out and setting: next, `COc1ccc(-c2cnc3ccc(NCc4ccc(S(N)(=O)=O)cc4)nn23)cn1`: 5.05%; `CCS(=O)(=O)Nc1ccc2c(c1)/C(=C(/Nc1ccc(CN3CCCCC3)cc1)c1ccccc1)C(=O)N2`: 82%; `CS(=O)(=O)c1ccc(CCNCc2ccc(-c3ccc(CN(C(=O)c4ccc(Cl)nc4)C4CCN(Cc5ccccc5)CC4)cc3)nc2)cc1`: 1.67%.
The same measure, in the same setting: the figure for `CC1CCCCC1N(C)C1CCN(CCCNC(=O)C=Cc2ccccc2Cl)CC1` (stereo not given) is -0.58%; for `NC(=O)c1c(Cl)nc2ccccc2c1Cl` it is 4.04%.
As to `Cc1cccc(Cn2ccc3c(N)nc(N)nc32)c1`, the inhibition is 3.04%.
On the same count and under the same terms, next, `CN1CCCN(Cc2ccc(-c3cccc(NC(=O)c4ccc(Cl)cc4)c3)cc2)CC1`: 0.76%; `O=C(O[C@H]1CN[C@H](C#Cc2cc3ncnc(Nc4ccc5c(ccn5S(=O)(=O)c5cccs5)c4)c3s2)C1)N1CCOCC1`: 10.6%; `COc1ccc(NS(=O)(=O)c2ccccc2Br)cc1N1CCN(C)CC1`: 3.86%.
On the same count and under the same terms, the figure for `COc1ccc(C2NCCc3c2[nH]c2ccccc32)cc1CN1CCN(c2ccc(F)cc2)CC1` (stereo not given) is 0.15%; for `COc1cccc(C2CCN(CCN3CCC(CNC(=O)c4ccc(-c5ccc(C(F)(F)F)cc5)cc4)CC3)CC2)c1` it is 1.17%.
Still for that read-out and setting: next, `O=C(Nc1ccccc1)N(Cc1cccc(-c2ccc(CNC3CCCC3)cc2)c1)C1CCN(Cc2ccccc2)CC1`: 2.99%; `Cc1ccc(NC(=O)c2cccc(CN3CCCN(CC4CCCCC4)CC3)c2)cc1F`: 0.75%.
With `N=C(N)NCC=C(c1ccccc1)c1ccccc1`, the inhibition was found to be 6.35%.
For `COc1ccc(CCn2c(=N)c(C(=O)NCc3cccnc3)cc3c(=O)n4ccccc4nc32)cc1`, the inhibition is 7.6%.
For `COc1ccc2ncc(C)c(CCN3CCC(NCc4ccc5c(n4)NC(=O)CS5)CC3)c2c1`, the inhibition came out at 6.71%.
Consider `Cc1ccc(CNC(=O)[C@H](Cc2ccccc2)Nc2cc(C)nc(NCC3CCCCC3)n2)cc1`, for which the inhibition was found to be 0.14%.
In the case of `CCn1c2ccccc2c2cc(C=NN=c3cc(C)[nH]c4ccccc34)ccc21`, the inhibition stood at 0.19%.
On the same count and under the same terms, next, `O=C(CC1CCCC1)N(Cc1ccc(-c2ccc(CNC3Cc4ccccc4C3)cc2)cc1)CC1CCCCN1` (stereo not given): 2.06%; `COc1ccccc1CCCON1C(=N)N=C(N)NC1(C)C`: 4.51%.
With `NC1=NC(c2ccccc2)(c2ccccc2)C(=O)N1CCOc1ccccc1`, the inhibition was 2%.
The same measure, in the same setting: the figure for `CC(C)c1sc(-c2ccc(C(C)(C)C)cc2)nc1C(=O)NCCCN1CCCC1=O` is 1.9%; for `COc1ccc(-c2nc3cccnc3n2CC(=O)Nc2c(C)cc(C)cc2C)c(OC)c1` it is 1.82%; for `CC(=O)Nc1ccc(CN2CCC(NC(=O)c3ccc(-c4cccc(OC(C)C)c4)s3)CC2)cc1` it is 7.43%.
On the same count and under the same terms, next, `CC(C)CCCC(C)(C)NC[C@@H](O)[C@H](Cc1ccccc1)NC(=O)c1cc(NC(C)C)cc(N2CCCCS2(=O)=O)c1F`: 7.87%; `O=C(Nc1ccc(-c2ccccc2)cc1)Nc1cccc(Cn2nc(Cl)c(N3CCNCC3)cc2=O)c1`: 4.62%.
As to `CC(C)NCC(=O)Nc1cccc(C(=O)Nc2cccc(C(F)(F)F)c2)c1`, the inhibition is -1.8%.
As to `CC(C)(C)c1ccc(CNC(=O)c2cc(CNC3CCC(N)CC3)ccc2O)cc1` (stereo not given), the inhibition worked out at 0.99%.
Take `O=C(Nc1cccc(-c2cccc(-c3nc4ccccc4[nH]3)c2)c1)c1csnn1`: the inhibition came to 1.92%.
Same read-out and setting: next, `CCOc1ccc2ccccc2c1CNCCCCCCNCc1c(OCC)ccc2ccccc12`: 4.92%; `O=C(NCCCCCN1CCC(c2c[nH]c3ccccc23)CC1)Nc1cccc(Cl)c1`: 0.16%; `CCCN1CCN(CC(O)CNC(=O)Nc2ccc(Cl)cc2)CC1` (stereo not given): 4.07%.
Still for that read-out and setting: next, `COc1ccc(-c2ccc(NC(=O)c3ccc(Cl)cc3)cc2)cc1CN1CCN(C)CC1`: -0.55%; `CN1CCC(c2ccc(NC(=O)c3ccc(-c4cccc(C(F)(F)F)c4)o3)cc2)CC1`: 1.19%; `COc1ccc2c(NN=Cc3ccncc3)ccnc2c1`: -0.6%.
`COc1cc(C(=O)NC2CC(C)(C)N(C)C(C)(C)C2)ccc1-c1nc2cc(Cl)c(Cl)cc2[nH]1`: the inhibition worked out at 3.3%.
Regarding `O=C(NC1CCC(N2CCC(c3ccccc3C(F)(F)F)CC2)CC1)c1cc2ccccc2[nH]1` (stereo not given), the inhibition is 31.2%.
